Assay results: PubChem BioAssay AID1778 (Sanford-Burnham Center for Chemical Genomics, 2009)
Hit rate of the full screen: of about 290,000 compounds, about 260 (0.09%) were called active. The sample holds actives, similar compounds and a random draw of the others, so the mix is not that of the screen. Rule as the data show it: active = inhibition above about 50%; inactive = the rest. Measured potencies and affinities stand elsewhere.

Molecular target: Kappa-type opioid receptor (Homo sapiens) (UniProt P41145)
Sequence (P41145 whole entry, looked up): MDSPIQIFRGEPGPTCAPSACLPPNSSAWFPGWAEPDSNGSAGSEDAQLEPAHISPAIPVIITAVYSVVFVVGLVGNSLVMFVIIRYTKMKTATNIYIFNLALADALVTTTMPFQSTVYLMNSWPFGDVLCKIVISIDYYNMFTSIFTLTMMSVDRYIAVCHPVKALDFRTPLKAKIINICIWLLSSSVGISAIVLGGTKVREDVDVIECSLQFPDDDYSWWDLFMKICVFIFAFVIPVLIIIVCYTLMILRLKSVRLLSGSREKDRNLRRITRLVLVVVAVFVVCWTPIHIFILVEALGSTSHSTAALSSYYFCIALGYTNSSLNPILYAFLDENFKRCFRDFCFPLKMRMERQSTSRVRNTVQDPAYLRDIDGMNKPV
Test: KOR antagonists, beta-arrestin recruitment, cell-based, luminescence, uHTS (AID 1778)
Settings: antagonist mode, hits give high values; at 10 µM unless noted

Row | SMILES | inhibition
1 | Oc1ccc2ccccc2c1N=Nc1nccs1 | 109% (active)
2 | CCN(CCCNC(=O)C1CCN(S(=O)(=O)CC)CC1)c1ccccc1 | 17.3% (inactive)
3 | COc1cc(OC)cc(C(=O)NCC(=O)OCc2cc(=O)oc3cc(OC)ccc23)c1 | 9.7% (inactive)
4 | CCOc1ccc(C(=O)NC2CC3CCCC(C2)N3CC(C)C)cc1 (stereo not given) | -39% (inactive)
5 | Cc1nc(Nc2nc3ccccc3o2)nc2c1CCC2 | 21.7% (inactive)
6 | CN1N=C(C(=O)N2CCc3c([nH]c4ccccc34)C2c2ccccc2Cl)CCC1=O (stereo not given) | -7% (inactive)
7 | Fc1ccccc1/C=N/Nc1ncnc2ccccc12 | 10.9% (inactive)
8 | CCN(CC)CC#Cc1ccc(C)cc1 | -6.4% (inactive)
9 | CC(=O)c1ccc(Nc2ccc([N+](=O)[O-])c3nonc23)cc1 | 37.3% [at 20 µM] (inactive)
10 | Cc1ccc(S(=O)(=O)Nc2cccc3ncccc23)cc1 | 14.1% (inactive)
11 | O=C(N/N=C/c1ccc2ncccc2c1)c1cc(-c2cccs2)nc2ccccc12 | 28.4% (inactive)
12 | CCOC(=O)c1cc2cc(CC(=O)c3ccc(OCC)cc3O)ccc2o1 | -2% (inactive)
13 | S=C(Nc1ccc(Oc2ccccc2)cc1)Nc1cccnc1 | -26.6% [at 20 µM] (inactive)
14 | Cc1ccc(C(=O)Sc2cccccc2=O)cc1 | 88.3% (active)
15 | O=c1cc(-c2ccccc2)nc(Cc2c(Cl)cccc2Cl)[nH]1 | 29.4% (inactive)
16 | O=C(N/N=C/c1cc(Br)cc([N+](=O)[O-])c1O)c1ccc(NC(=O)c2ccc(F)cc2)cc1 | -22.2% (inactive)
17 | Cc1ccccc1C(=O)NC1CC2CCCC(C1)N2Cc1ccccc1 (stereo not given) | -8.6% [at 20 µM] (inactive)
18 | COCCN=c1scc(-c2cc(OC)c(OC)c(OC)c2)n1/N=C/c1c(C)[nH]c2ccccc12 | 26.6% (inactive)
19 | Cc1cccc(N2CCCn3c2nc2c3c(=O)n(CCN3CCOCC3)c(=O)n2C)c1 | -4% (inactive)
20 | Fc1ccc(NC(=S)NC2CC3CCC(C2)N3Cc2ccco2)cc1 (stereo not given) | 22.9% [at 20 µM] (inactive)
21 | O=C(NNc1nc2c(F)cc(F)cc2s1)c1ccccc1 | 30.3% (inactive)
22 | Cc1ccc(C)c(NC(=S)NC(NC(=O)OCc2ccccc2)C(Cl)(Cl)Cl)c1 (stereo not given) | -2% (inactive)
23 | O=C(O)/C=C/c1cccnc1 | 17.9% (inactive)
24 | Cc1cc(NS(=O)(=O)c2ccc(NC(=O)c3ccc(Cl)cc3Cl)cc2)no1 | -5.5% (inactive)
25 | CC(=O)N1N=C(c2ccccc2)CC1c1cccc([N+](=O)[O-])c1 (stereo not given) | -7% [at 20 µM] (inactive)
